CF NFkB inh – inhibitors of PAF-induced NF-kB signaling, primary screen, cell-based, GFP fluorescence, uHTS; KKLEB NF-kB-GFP reporter, GFP fluorescence overnight; inhibition, % at 5 µM; actives 0.86% (n = 360,000);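 active = at least 50% inhibition at 5 µM, scaled per plate between neutral and stimulator controls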;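 also: PAF is a Pseudomonas aeruginosa culture filtrate used as stimulus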
KKLEB cytotox – cytotoxicity in KKLEB CF airway cells, primary screen, cytotoxicity control for CF NF-kB inhibitor project, cell-based, uHTS, fluorescence assay plates. activity change (cytotoxicity), % at 5 µM. actives 0.36% (n = 360,000). KKLEB CF airway cells viability, ATPlite luminescence, overnight; active compounds read low; cells stimulated with P. aeruginosa culture filtrate;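 active = corrected activity change at or below -50% at 5 µM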
PAX8 reporter – inhibitors of PAX8-driven TPO luciferase reporter, primary screen, RMG-I cells, single concentration. SteadyGlo, 24 h. inhibition, % at 12.6 µM. actives 1.2% (n = 360,000). AID 652154, 2013;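 active = mean replicate inhibition at least 60% with every replicate also reaching 60%; inconclusive = only one of the two criteria is met; inactive = mean below 60% and not all replicates reaching 60%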;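 also: luciferase light reporting Pax8 driven TPO promoter activity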
LGR2 antag – inhibitors of bursicon-induced LGR2 CRE-luciferase signal, primary screen, cell-based, HEK293, CRE-luciferase reporter, bursicon stimulation; Drosophila bursicon receptor LGR2 (rickets); bursicon-stimulated, 4 h; inhibition, % at 9.99 µM; actives 0.35% (n = 380,000); AID 720647, 2013;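 active = drop in luminescence signal, shown as inhibition above about 50% in the replicate tests, limit read from the data, passing the limit was not always enough; inconclusive = probably only some replicates passing the limit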;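 also: agonist challenge used bursicon conditioned medium at about half maximal strength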
Shn3 inh set2 – reduction of Shn3 3'UTR firefly luciferase signal, primary screen, Schnurri-3 inhibitor project, cell-based, Clone20 osteoblasts, set 2. Clone20 osteoblast Shn3 3'UTR firefly luciferase, 24 h. actives 0.52% (n = 360,000). inhibition, % at 12.5 µM;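 active = mean inhibition of at least 75% with every replicate also reaching 75%; inconclusive = mean inhibition at least 75% but some replicate below; inactive = mean inhibition below 75%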
EWS-Fli inh – EWS/Fli-driven NR0B1 reporter inhibitors, primary screen, A673 cells, NR0B1 luciferase, luminescence, MLPCN library | viability-normalised | inhibition, % at 12.6 µM | actives 0.67% (n = 350,000) | AID 651661, 2012;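 active = mean inhibition of at least 50% after viability correction, with every replicate also passing that limit; inconclusive = mean reaches 50% but only one of two replicates passes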;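 also: firefly luciferase signal divided by Alamar Blue viability fluorescence both relative to DMSO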
Hits are given with their value; . = inactive; ? = inconclusive; / = no result given. In the library only some 2% were active in any assay of this set; here they are far more common.

SMILES | CF NFkB inh | KKLEB cytotox | PAX8 reporter | LGR2 antag | Shn3 inh set2 | EWS-Fli inh
CC(C)C#Cc1cnc2c(c1)C(=O)N([C@H](C)CO)C[C@@H](C)[C@@H](CN(C)S(=O)(=O)c1cn(C)cn1)O2 | / | / | / | . | / | .
O=C(Cc1ccc(Cl)cc1)c1c[nH]c(C(=O)NCc2cccnc2)c1 | . | . | . | . | . | 66
C[C@@H]1CCCCO[C@@H](CN(C)Cc2ccc(Cl)c(Cl)c2)[C@@H](C)CN([C@H](C)CO)C(=O)c2cc(NS(=O)(=O)c3cn(C)cn3)ccc2O1 | / | / | . | . | / | .
C[C@H](CO)N1C[C@H](C)[C@H](CN(C)Cc2ccc(Cl)c(Cl)c2)Oc2ccc(N(C)C)cc2CC1=O | / | / | . | . | / | .
CCN(CC)C(=O)c1ccc(/C=C/c2c[nH]c3ccccc23)[n+](C)c1 | . | . | . | . | . | /
COc1cccc(-c2ccc3c(c2)[C@H]2[C@H](CCN2C(=O)C2CC2)[C@@H](CO)N3)c1 | / | / | / | . | / | .
C[C@@H]1CN([C@@H](C)CO)S(=O)(=O)c2ccc(C#Cc3ccncc3)cc2O[C@H]1CN(C)C(=O)Nc1ccc2c(c1)OCO2 | / | / | 103 | / | / | 71
CN(C)C(=O)c1ccc(-c2ccccc2[C@H]2[C@H](C#N)N(C(=O)C3CCC3)[C@H]2CO)cc1 | / | / | . | . | / | .
O=C(O)/C=C/c1ccc2ccccc2n1 | . | . | / | / | . | /
O=C(C1CCC1)N1C[C@@H]2N[C@H](C1)C2c1ccc(/C=C/c2ccccc2)cc1 (stereo partly specified) | / | / | / | . | / | .
COc1ccc(OCC(=O)N2CCN(c3nnc(-c4ccc(C)cc4)c4ccccc34)CC2)cc1 | . | . | . | 59 | . | .
CCOc1ccc2ccccc2c1/C=N\NC(=O)c1ccc([N+](=O)[O-])cc1 | . | . | . | . | . | .
O=C(NCCN1C(=O)S/C(=C\c2ccc(OC(F)F)cc2)C1=O)c1cnccn1 | . | . | 128 | . | . | 59
CCC(c1ccc(O)c(O)c1)C(CC)c1ccc(O)c(O)c1 (stereo unspecified) | 84 | . | / | / | . | /
CO[C@H]1CN(C)C(=O)c2cc(NC(=O)Nc3ccccc3F)ccc2OC[C@H](C)N(C(C)=O)C[C@@H]1C | / | / | . | . | / | .
COc1ccc(S(=O)(=O)N(C)C[C@H]2OCCCC[C@@H](C)Oc3ccc(NS(=O)(=O)c4c(C)noc4C)cc3C(=O)N([C@@H](C)CO)C[C@@H]2C)cc1 | / | / | . | . | / | .
COc1ccc2nc(NC(=O)c3ccco3)sc2c1 | . | . | . | 81 | . | .
COC(=O)C1=C(C(=O)OC)[C@]2([C@H]3CCCCN[C@@H](Cc4ccccc4)C(=O)N3Cc3ccccc3)C=C[C@H]1O2 | . | . | 74 | . | . | .
C[C@@H]1CN([C@H](C)CO)C(=O)CCCn2nncc2CO[C@H]1CN(C)C(=O)Nc1ccc(-c2cccs2)cc1 | / | / | 70 | . | / | .
O=C(N/N=C/c1c(O)ccc2ccccc12)c1ccc[n+](CCO)c1 | . | . | . | . | . | .
Cc1cccc(C(=O)Oc2ccc(/C=N/NC(=O)c3ccccc3O)cc2)c1 | . | . | 104 | . | . | .
COc1ccc(/C=N/NC(=S)Nc2cccc(C(=O)O)c2)cc1 | . | . | . | 75.2 | . | .
O=C(Nc1cccc(O)c1)c1cc(-c2ccc3c(c2)OCO3)on1 | . | -70 | . | ? | . | .
COCC(=O)Nc1ccc2c(c1)C(=O)N(C)[C@H]1CC[C@@H](CC(=O)NCC3CCCCC3)O[C@@H]1CO2 | / | / | . | . | / | .
Cc1noc(C)c1NC(=O)Nc1cccc2c1O[C@@H](CN(C)C(=O)Nc1cccc3ccccc13)[C@H](C)CN([C@H](C)CO)C2=O | / | / | . | . | / | .
SMILES | CF NFkB inh | KKLEB cytotox | PAX8 reporter | LGR2 antag | Shn3 inh set2 | EWS-Fli inh
O=C(Nc1ccc(Cl)cc1)Nc1csc([N+](=O)[O-])c1 | . | . | 72.3 | . | . | .
CS(=O)(=O)N1CC(=O)N2[C@H](CO)[C@H](c3ccc(C#Cc4ccccc4)cc3)[C@@H]2C1 | / | / | . | . | / | .
CC(=O)N(C)C[C@@H]1Oc2ncc(C3=CCCC3)cc2C(=O)N([C@H](C)CO)C[C@@H]1C | / | / | / | . | / | .
COc1ccccc1Nc1nc(NCC(C)C)nc(N)c1[N+](=O)[O-] | 55.2 | . | . | . | . | .
c1nc(CCO[C@H]2CCCCO2)cc2cc3c(cc12)OCO3 | . | . | . | 90.8 | . | 75.0
C[C@@H]1CN([C@@H](C)CO)C(=O)c2cc(NS(=O)(=O)c3ccc(F)cc3)ccc2O[C@@H](C)CCCCO[C@@H]1CN(C)Cc1ccc(C(=O)O)cc1 | / | / | . | . | / | .
O=C(C[C@@H]1CC[C@@H]2[C@H](COC[C@@H](O)CN2C(=O)Nc2ccc(C(F)(F)F)cc2)O1)NC1Cc2ccccc2C1 | / | / | 87.9 | . | / | .
COc1ccc(CN(C(=O)CSc2nnc(-c3ccc(F)cc3)o2)c2ccc(F)cc2)cc1 | . | . | / | . | 88.2 | .
CCOc1ccc(N=Cc2c(C)[nH]n(-c3nc4ccccc4[nH]3)c2=O)cc1 | . | . | . | 63 | . | .
Cc1cccc(C)c1OCCNC(=O)C(=O)NCc1ccco1 | . | . | . | . | . | 56.3
C[C@@H]1CCCCO[C@H](CN(C)C(=O)Cc2ccccc2)[C@@H](C)CN([C@@H](C)CO)C(=O)c2cc(NC(=O)Nc3ccc(C(F)(F)F)cc3)ccc2O1 | / | / | 78.6 | . | / | .
CC1(C)O[C@@H]2C[C@H]3[C@@H]4CCC5=CC(=O)CC[C@]5(C)[C@@]4(F)[C@@H](O)C[C@]3(C)[C@]2(C(=O)CCl)O1 | 77.3 | . | . | . | . | .
C=CCC[C@H](Cc1ccc(F)cc1)C(=O)OC[C@@H](NC(=O)[C@@H](CC=C)CC(=O)N[C@@H](CO)Cc1ccccc1)C(C)(C)C | . | . | 108.0 | . | . | .
C[C@@H]1CN([C@H](C)CO)S(=O)(=O)c2ccc(-c3ccc(C#N)cc3)cc2O[C@@H]1CN(C)Cc1cccc(F)c1 | / | / | 86 | . | / | .
COc1ccccc1/C=C/CN1CCC(n2nccc2NC(=O)CCc2ccccc2)CC1 | . | . | . | . | 86 | /
COc1cc(C=C(C(C)=O)C(C)=O)ccc1O | . | . | . | / | . | /
